Experimental data from PubChem BioAssay AID488969 (Vanderbilt High Throughput Screening Facility, 2010).
Whole data set: some 110,000 compounds, median “z-score” near -0.1, cut for the highest 2% near 2. What follows is part of a selection rich in the highest values, with near analogues and random picks from the rest. Activity calls are given as the source filed them.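 How the source made its calls: active means z-score in the third read window above 3 or below -3; inactive means the rest.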

What follows are molecules tested against Metabotropic glutamate receptor 8 (Rattus norvegicus) (UniProt P70579) (assay: mGluR8 Gi/Go-coupled signaling modulation – cell-based, rat, thallium flux, HTS, primary screen (AID 488969)). Settings: HEK293 rat mGluR8, GIRK (G protein-gated inwardly rectifying potassium channel) thallium flux, FluoZin2; at 10 µM; stronger effect = higher value; submaximal glutamate (EC20) added with thallium.
Metabotropic glutamate receptor 8 (Rattus norvegicus), sequence (P70579 whole entry, looked up): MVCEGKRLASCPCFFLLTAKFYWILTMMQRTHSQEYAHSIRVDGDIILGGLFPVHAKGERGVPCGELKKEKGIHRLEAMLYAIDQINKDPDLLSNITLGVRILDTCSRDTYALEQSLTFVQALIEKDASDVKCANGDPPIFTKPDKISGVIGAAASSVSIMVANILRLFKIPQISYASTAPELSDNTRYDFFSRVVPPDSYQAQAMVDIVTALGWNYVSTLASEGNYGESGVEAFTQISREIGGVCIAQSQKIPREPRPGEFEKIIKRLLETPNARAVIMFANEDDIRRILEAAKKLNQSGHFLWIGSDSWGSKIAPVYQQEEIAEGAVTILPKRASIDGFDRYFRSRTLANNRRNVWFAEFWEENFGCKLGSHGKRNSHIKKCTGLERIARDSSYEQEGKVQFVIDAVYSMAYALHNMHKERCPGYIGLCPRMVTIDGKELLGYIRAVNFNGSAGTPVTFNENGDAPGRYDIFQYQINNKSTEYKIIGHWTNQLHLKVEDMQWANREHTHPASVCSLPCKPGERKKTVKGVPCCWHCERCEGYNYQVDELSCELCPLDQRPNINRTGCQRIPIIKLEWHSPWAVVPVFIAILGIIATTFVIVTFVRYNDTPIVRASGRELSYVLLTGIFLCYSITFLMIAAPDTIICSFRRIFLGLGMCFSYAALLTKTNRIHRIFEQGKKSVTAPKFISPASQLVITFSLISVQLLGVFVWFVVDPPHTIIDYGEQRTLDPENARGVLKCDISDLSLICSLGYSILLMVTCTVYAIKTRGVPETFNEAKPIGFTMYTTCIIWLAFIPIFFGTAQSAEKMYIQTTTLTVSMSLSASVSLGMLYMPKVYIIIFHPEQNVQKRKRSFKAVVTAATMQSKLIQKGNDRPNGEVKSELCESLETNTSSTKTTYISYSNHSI
`COc1cc(/C=N\NC(=O)c2ccc(=O)[nH]n2)cc(OC)c1OC` was tested, and the z-score was 0.00269.
Molecule `Cc1cc(C)n(-c2ccc(C(=O)OCC(=O)Nc3ccc(S(=O)(=O)N4CCCCC4)cc3)cc2)n1` has a z-score of -0.00692.
`CCN(CC)S(=O)(=O)c1cccc(NC(=O)COc2ccc(C#N)cc2OC)c1` gave a z-score of -0.191.
For `CCC(CC)NC(=O)COC(=O)c1ccc(OCc2ccc(C(C)=O)cc2OC)c(OC)c1`, the z-score was -0.23.
`O=C(CN1C(=O)C2CC=CCC2C1=O)Nc1nnc(SCc2ccc(Cl)cc2)s1` (stereo unspecified) showed a z-score of -0.31.
With `O=C(c1cc(-c2ccc(Cl)cc2Cl)on1)N1CCN(C(=O)c2ccco2)CC1` the z-score was 0.486.
In the case of `CCCc1nc(SCC(=O)N2CCN(c3ccccc3)CC2)c2c(=O)n(C)c(=O)n(C)c2n1`, the z-score was 2.39.
`CCCCCN1C2=NCCN2c2ccccc21` gave a z-score of 0.394.
Work on `CCCCNS(=O)(=O)c1ccc2c(c1)oc(=O)n2CC(=O)OCC` yielded a z-score of 0.0209.
In the case of `O=c1oc2ccccc2cc1-c1csc(NN=C2CCCC2)n1`, the z-score was -0.3.
`O=C(NNS(=O)(=O)c1ccccc1)c1ccncc1` was tested, and the z-score was -0.151.
For `CCc1ccc2c(c1)C1(NN=C(c3ccc(C)cc3)S1)C(=O)N2` (stereo unspecified), the z-score was 3.15 (active).
For `CCOC(=O)c1c(NC(=O)C2C3C=CC(C3)C2C(=O)O)sc2c1CCC(CC)C2` (stereo unspecified), the z-score was 3.71 (active).
In the case of `Cc1nn(-c2ccccc2)c(N2CCCC2)c1/C=N/NC(=S)Nc1ccccc1C(F)(F)F`, the z-score was 0.583.
`O=C(CSc1nc2ccccc2[nH]1)Nc1ccc2c(c1)CCC2` gave a z-score of -0.809.
For `O=C(NNS(=O)(=O)c1cccc(Cl)c1Cl)c1cccc(S(=O)(=O)N2CCOCC2)c1`, the z-score was -0.174.
With `c1ccc(-c2cn3nc(-c4ccccc4)c(-c4ccccc4)nc3n2)cc1` the z-score was -1.03.
`CCn1c(SCC(=O)O)nc2sc3c(c2c1=O)CCC3` gave a z-score of -1.62.
With `Cc1nnc(SCC(=O)NCc2ccco2)n1-c1ccccc1` the z-score was -0.0052.
Molecule `CC1CC(C)(C)Nc2ccc(OC(=O)c3ccco3)cc21` (stereo unspecified) has a z-score of 2.2.
In the case of `O=C(Nc1ccccc1C(=O)O)c1cccc(F)c1`, the z-score was -0.262.
With `O=C(CN1CCCC1)NC12CC3CC(CC(C3)C1)C2` the z-score was -0.0651.
For `O=c1cc(-c2ccccc2)[nH][nH]1`, the z-score was 0.252.
For `Brc1ccc(-c2nnc3c4ccccc4nc(N4CCOCC4)n23)cc1`, the z-score was 4.42 (active).
In the case of `CC1(C)C(C#N)=C(N)OC2=C1C(=O)CCC2`, the z-score was 0.297.
With `CCc1ccc(Nc2nnc(SCC(=O)Nc3cccc(S(=O)(=O)NC4=NCCCCC4)c3)s2)cc1` the z-score was -0.205.
`CCc1ccc(-c2nc(CN3CCC(C(=O)N4CCN(c5ccccc5)CC4)CC3)c(C)o2)cc1` was tested, and the z-score was 2.2.
`CCCCn1nnnc1NCc1cccs1` showed a z-score of -1.89.
For `Cc1ccc(CN2CCNC(=O)C2CC(=O)O)cc1` (stereo unspecified), the z-score was -0.134.
`Cc1ccccc1Nc1nc(-c2ccccc2)c(C(=O)Nc2cccnc2)s1` gave a z-score of 0.177.
`Cc1ccc(-c2nc3ncccc3o2)cc1NC(=O)Cc1ccc(Cl)cc1` showed a z-score of 0.497.
`CCOC(=O)c1c(NC(=O)c2cccs2)sc(CC)c1-c1cccs1` gave a z-score of -0.275.
With `COc1ccc(OCC(O)CN(C2CCCCC2)C2CCCCC2)cc1` (stereo unspecified) the z-score was 0.744.
With `CCCCCCOC(=O)C(C#N)c1nc2ccccc2nc1N1CCN(C)CC1` (stereo unspecified) the z-score was 2.73.
`COCCN(C(=O)Cc1cccs1)C(C(=O)NCc1ccc(OC)cc1)c1ccccc1` (stereo unspecified) was tested, and the z-score was 3.95 (active).
With `CCCCCCN1C2=NCCN2c2ccccc21` the z-score was 7.63 (active).
`O=C(Nc1ccccc1)C(Cc1cccs1)c1nn[nH]n1` (stereo unspecified) gave a z-score of 0.0119.
For `O=S(=O)(NCc1cccnc1)c1cccc2cccnc12`, the z-score was -0.0796.
With `C/C(=N\OC(=O)c1ccc(Cl)cc1)c1nccs1` the z-score was -0.0963.
In the case of `CC(C)(C)c1cnnn1-c1ccc(-c2csc(N)n2)cc1`, the z-score was -0.0644.
Molecule `CC(C)(C)Nc1nc(Cl)nc(NC(C)(C)C)n1` has a z-score of -0.0263.
`CCOC(=O)c1[nH]c(C)c(/C(O)=C2\C(=O)C(=O)N(CCCN(C)C)C2c2cccnc2)c1C` (stereo unspecified) showed a z-score of -0.333.
For `CCOC(=O)c1[nH]c(C)c(C(=O)N(C)Cc2ccccc2)c1C`, the z-score was 0.89.
`CCCC(C)NC(=O)c1ccc2[nH]c3c(c2c1)CC(C)CC3` (stereo unspecified) showed a z-score of -0.815.
Molecule `O=C(NCC(=O)N(Cc1cccs1)C(C(=O)NC1CCCC1)c1ccco1)c1cccs1` (stereo unspecified) has a z-score of 0.741.
`C=C(C)C1CC=C(C)/C(=N\NC(=O)CCc2ccccc2)C1` (stereo unspecified) was tested, and the z-score was -0.339.
`COc1ccccc1N1CCN(Cc2ccc(O)c3ncccc23)CC1` was tested, and the z-score was -0.0396.
Work on `COc1ccc(/C=N/NC(=O)c2ccccc2O)cc1CSc1ccccn1` yielded a z-score of 0.779.
For `CCCN1C(=O)/C(=C/c2ccc(N3CCCC3)c(C)c2)NC1=S`, the z-score was 11 (active).
For `Cn1c(SCC(=O)Nc2ccc(N3CCOCC3)c(Cl)c2)nnc1-c1ccccc1`, the z-score was -0.0676.
Work on `CN(C)CCCOC(=O)c1ccccc1Cl` yielded a z-score of 0.35.
Work on `O=C(c1sc2ccccc2c1Cl)N(Cc1ccccc1)C1CCS(=O)(=O)C1` (stereo unspecified) yielded a z-score of 1.16.
With `CCCCN(CC)CCCNC(=O)CC1Nc2ccccc2NC1=O` (stereo unspecified) the z-score was 0.0522.
In the case of `CCN(CC)S(=O)(=O)c1cc(NC(=O)COC(=O)c2sc3ccccc3c2Cl)ccc1C`, the z-score was -0.0136.
`Cc1ccccc1C(=O)NC(=S)Nc1ccccc1C(F)(F)F` was tested, and the z-score was 1.41.
With `Cc1occc1C(=O)Nc1cccc(C(=O)O)c1` the z-score was -0.0368.
With `O=C(CSc1nc(O)cc(=O)[nH]1)N1CCCc2ccccc21` the z-score was -0.65.
For `CN1C(=O)c2oc3ccccc3c(=O)c2C1c1ccccn1` (stereo unspecified), the z-score was 8.59 (active).
With `O=C(NC(=S)Nc1ccccn1)c1cc(-c2ccccc2)nc2ccccc12` the z-score was 3.22 (active).
`Clc1ccc2c(c1)C(N1CCNCC1)Cc1ccccc1S2` (stereo unspecified) was tested, and the z-score was 3.92 (active).
For `O=C(CSc1nnnn1-c1cccc2c1CCCC2)N1CCCC1`, the z-score was 0.0215.
`COc1ccc(CNC(=O)CCCOc2cc(=O)n(C)c3ccccc23)cc1` was tested, and the z-score was 0.0421.
Molecule `Cc1ccc(C(=O)O)cc1S(=O)(=O)N1CCC(C(=O)O)CC1` has a z-score of 0.299.
With `O=C(CN1CCN(C(=S)NC2CCCC2)CC1)Nc1ccc(Oc2ccccc2)cc1` the z-score was -0.13.
For `CCOC(=O)C1=C(C)OC(N)=C(C#N)C1c1cncc(-c2ccc(F)cc2)c1` (stereo unspecified), the z-score was 2.92.
`O=C(CSc1nc2ccccc2n1CCc1ccccc1)N1CCOCC1` was tested, and the z-score was 2.47.
`Clc1cccc(Cl)c1Cn1cnc(=NCc2ccco2)c2[nH]cnc21` gave a z-score of -0.33.
For `CCCCNC(=O)CCCCCNS(=O)(=O)c1ccc(OC)cc1`, the z-score was 1.14.
With `Cc1nc2c(-c3ccccc3)c(C)nn2c(C)c1CCC(=O)O` the z-score was 0.235.
`COCC(=O)NC1CCN(C(=O)Nc2ccc(Br)cc2)CC1` was tested, and the z-score was -0.036.
For `O=C(NC(=S)Nc1ccc2c(c1)OCCO2)c1cccc(Br)c1`, the z-score was 0.945.
